Screens: PubChem BioAssay, National Center for Advancing Translational Sciences (NCATS)
Pf Dd2 inh – qHTS Primary assay for Inhibitors of Plasmodium falciparum Dd2 growth in vitro; P. falciparum Dd2 growth, SYBR Green, 72 h; Potency, µM (series often up to 28.9 µM), without a hit: at the top dose activity, negative = inhibition, actives largely listed as inhibitors; 120,000 tested, 4.3% active; active = well fitted inhibition curve with a large enough effect;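 note: plate controls were DMSO vehicle for no effect and reference drug for full effect; nearly all actives have a fitted effect of over 65% in size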
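Readout: SYBR Green fluorescence, 485 nm excitation, 535 nm emission, after ~16 h lysis at 37C. Before that, Dd2-infected red cells (2.5% hematocrit) grew 72 h with compound, 29 uM top final concentration.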
* marks the source's active call; other numbers are inactive results; i = inactive; [ ] = another dose, or the depositor's remark. Only a selection was taken, and hits are over-represented in it overall. Potency is the fitted concentration of half-maximal effect.

SMILES	Pf Dd2 inh
CCOC(=O)c1c(C)oc2nc(C)nc(NCC3CCN(Cc4cccc(C)c4)CC3)c12	i[5.79 µM]
O[C@@H]1C[C@@H](c2nc(-c3cccnc3)no2)N(Cc2cc3ccccc3o2)C1	-14.9%[44.1 µM]
O=C(Cc1cccs1)N1CCC(c2n[nH]c(=O)n2Cc2ccc(F)cc2)CC1	i
Cc1ccc(-c2nnn3c2nc(N2CCC(C)CC2)c2ccccc23)cc1	-11.1%
COc1ccc(-c2nnc3ccc(NC(C)C)nn23)nc1	i
O[C@@H]1CC(CNCc2ccc(F)cc2)(COc2ccc(C(F)(F)F)cn2)C[C@@H]1O (stereo not given in full)	3.98µM*
COCCNC(=O)C(=O)Nc1ccc2nc3n(c(=O)c2c1)CCCCC3	-16.7%
CCOc1ccc(CNC(=O)C2CCN(Cc3cc4ccccc4n3Cc3ccccc3C)CC2)cc1	i
Cc1cc(N2CCC(N3CCCC(C(=O)NCCc4ccccc4)C3)CC2)ncn1 (stereo not given)	i
CC(C)NC(=O)c1nc(-c2cccc(C(F)(F)F)c2)c2cnccn12	1.78µM*
O=C(NC1CC1)[C@@H]1C[C@H](Oc2ccccc2)CN1C(=O)c1cccnc1	14.7%
Cc1cc(C[C@@H]2COC[C@@H]2NC(=O)c2cc3cc(F)ccc3n2C)on1	-6.6%
Cc1cc(OCC(=O)Nc2cc(-c3nc4ncccc4o3)ccc2C)ccc1Cl	10µM*
Cc1cccc(C(=O)N2C(C(=O)N3CCOCC3)COC23CCN(C(=O)CC(C)(C)C)CC3)c1 (stereo not given)	7.5%
COc1ccc(NC(=O)c2cnc3c(c2)N(C(=O)Cc2ccc(O)cc2)CCC3)cn1	3.4%[44.1 µM]
CCOC(=O)C1=C(C)N=C2SC=C(CC(=O)N3CCCC3)N2C1c1cc(OC)cc(OC)c1 (stereo not given)	-7.2%
CC(C)c1noc(C2CCCN(Cc3ccccc3)CCC(=O)NCC2)n1 (stereo not given)	4.47µM*
COc1ccc(C(=O)Nc2ccc(-c3nnc4n3CCCCC4)cc2)cc1	11.3%
O=C1NC2(CCCN(C(=O)c3ccc(Cl)cc3)C2)Oc2ccccc21 (stereo not given)	14.6%
COc1cccc(C2C(C(=O)Nc3ccc(C)cc3C)=C(C)Nc3nc4ccccc4n32)c1OC (stereo not given)	-11.7%
O=C(NCCc1cnc[nH]1)[C@@H]1C[C@H]2C(=O)NCCCCCCN(S(=O)(=O)c3cccs3)[C@H]2C1	-16.4%
CCOc1ccccc1NC(=O)N1CC(C)Oc2ccc(Cl)cc21 (stereo not given)	14.8%
CC(=O)c1cccc(NC(=O)Cn2c(=O)n(-c3ccccc3)c(=O)c3c2cc(C)n3C)c1	9.3%
COc1ccc(OC)c(NC(=O)c2c(NCc3ccc(C)o3)sc3c2CCC(C)C3)c1 (stereo not given)	11.2µM*
Cc1ccc(CNC(=O)c2ccc3c(c2)N(C)C2CCCN2C3=O)cc1 (stereo not given)	i
SMILES	Pf Dd2 inh
COc1ccccc1C(=O)NC1CCN(c2cc(-c3ccccc3)[nH]n2)C1 (stereo not given)	i
O=C(NCc1ccccc1F)C1CCN(C(=O)c2ncn3c2COC(c2ccccc2)C3)CC1 (stereo not given)	-16.1%
Cc1ccc(S(=O)(=O)Nc2ccc(C)n(CC(=O)NCc3ccc(F)cc3)c2=O)cc1	-17.6%
Cc1cccc(Cn2c(SCc3ccc(C(=O)NCCc4ccccc4)cc3)nc3cccnc32)c1	11.2µM*
Cc1cccc(C)c1NC(=O)CN1C(=O)NC2(CCOCC2)C1=O	41.4%
COC(=O)[C@@H]1Cc2c([nH]c3ccccc23)[C@H]2C[C@@H](NCCNC(C)=O)C[C@@H](c3ccccc3F)N21	-7.4%
Cc1ccc(C(=O)CSc2nc3cc(C(=O)NC4CCCC4)ccc3c(=O)n2CC2CCCO2)cc1 (stereo not given)	-16.6%
Cc1ccccc1NC(=O)c1c(NC(=O)c2ccccc2)sc2c1CCC2	3.6%
O=C1NC(=NC2CCCC2)C2(CCCN(Cc3ccccc3)C2)N1c1cc(F)cc(F)c1 (stereo not given)	-21.7%
OC1(CN2CCN(c3ccc(F)c(Cl)c3)CC2)CCCNC1 (stereo not given)	7.94µM*
COc1ccc(CN2C=C(C(=O)OCc3noc(-c4ccc(C)c(C)c4)n3)C(C)=NS2(=O)=O)cc1	i
COc1ccc(-c2[nH]ncc2CNC(=O)C2CC3(CCNCC3)CN2)cc1 (stereo not given)	6.8%
Cc1oc2c(c1C(=O)NCc1cccnc1)CN(Cc1ccc(F)cc1)CC2	i
Cn1cc(CN2CCCC23CCN(c2ccc(C(F)(F)F)cn2)CC3)cc1C#N	5.01µM*
CC1CCN(C(=O)Cn2c(=O)n(CC3CCC(C(=O)NC(C)C)CC3)c(=O)c3sccc32)CC1 (stereo not given)	-12.7%
CCNc1ncc(C(=O)N2C[C@@H](NS(C)(=O)=O)[C@H](C(C)C)C2)cn1	2.3%
COCCOC1CCN(C(=O)c2ccccc2)CC1	111.8%
CC(C)(C)NS(=O)(=O)C1CCS(=O)(=O)C1 (stereo not given)	0.8%
CCOC(=O)c1cccc(NC(=O)N2CC[C@@H](CC(=O)Nc3nccs3)[C@@H](CC)C2)c1	-0.4%
CN(Cc1cccnc1)c1nc2c(c(=O)[nH]1)CCN(CCc1ccccc1)CC2	24.6%[5.79 µM]
CC(C)c1noc(CC2CCN(C(=O)c3ccc(F)cc3)CC2)n1	17.1%
N#Cc1cccc(CN[C@H]2[C@H](O)[C@H](O)C[C@@H]2c2cccnc2)c1	i
CCOc1ccc(Nc2nc(C)c(NC(=O)c3ccc(C)cc3)c(Nc3ccc(OCC)cc3)n2)cc1	-11.5%
Cc1ccc(NC(=O)N[C@H](Cc2ccccc2)C(=O)N2CCOCCNC(=O)CC2)cc1C	i
Cc1cc(C)cc(NC(=O)c2ccc3c(c2)N(C)C2CCCCCN2C3=O)c1 (stereo not given)	i
SMILES	Pf Dd2 inh
O=C(Cc1ccsc1)N1CCC2(CC1)N=C(c1ccccc1)NO2	i
CC[C@H]1CN(C(=O)Nc2cccc(C(F)(F)F)c2)CC[C@H]1CC(=O)NCc1ccc(OC)c(OC)c1	7.3%
O=C(N[C@H]1CCN2C(=O)c3cc(-c4ccccc4)ccc3NC(=O)[C@H]12)c1cccc(F)c1	-3.2%[44.1 µM]
Cc1cccc(-n2nc(C)c(CCC(=O)N(C)C(C)C)c2Oc2ccc(F)cc2F)c1	-5.6%
O=C(Nc1ccc([C@@H](O)[C@H]2COCC(=O)N2CCCc2ccccc2)cc1)c1cnccn1	12.6µM*
COCCOC1CCN(C(=O)Nc2ccc3c(c2)OCCO3)CC1	47.6%
CCc1nncn1C1CCN(C(=O)c2nn(C)c3ccccc23)C1 (stereo not given)	i
CN[C@@H](CC(C)C)C(=O)N[C@H]1C[C@@](O)(C(=O)N[C@H]2CCCNC2=O)C[C@@H](O)[C@@H]1O	26.9%[44.1 µM]
COc1ccc2nc3sc(C(=O)Nc4ccccc4F)cc3cc2c1	9.4%
COc1ccc(Cl)cc1NC(=O)C1CCN(c2nnc(C)c3c(C)n(-c4ccccc4)nc23)CC1	i
CCOc1ccc2c(C)c(C(=O)N3CC[C@](C)(O)[C@H](C)C3)oc2c1OCC	-17.5%
O=C(Nc1cccnc1)c1nnn2c1CN(Cc1ccccc1F)C(=O)CC2	-6.9%[44.1 µM]
CC(C)c1noc(CC2CCN(C(=O)c3ccc(C(C)(C)C)cc3)CC2)n1	7.94µM*
NCC(=O)N1CCC2(CC1)CN(C(=O)c1ccc(Cl)cc1)CCO2	-0.7%
CCNC(=O)c1c(NC(=O)COc2ccc(F)cc2)sc2c1CCCC2	-2.3%
Cc1ccc(/C=C(\C#N)c2nc3ccccc3c(=O)[nH]2)cc1	13.1%
COc1ccc(NC(=O)COc2ccc(-c3nnc4n3CCCC4)cc2)cc1OC	8.91µM*
